Screening results: PubChem, National Center for Advancing Translational Sciences (NCATS)
GLP1R ag: GLP-1 receptor (human) agonism; HEK293 GLP-1R CRE-luciferase, luminescence, 4-6 h; cells express a hypersensitive GLP-1R form; Potency, µM (doses to about 45.6 µM), usual class: activators; 0.007% of 380,000 active; AID 624172
ClpP mod: qHTS Assay for Activators of ClpP; 1.9% of 340,000 active; Potency, µM (highest dose often 57.5 µM); AID 651965, 2013; ATP-dependent Clp protease proteolytic subunit (Bacillus subtilis (strain 168)), P80244; purified B. subtilis ClpP, FRET peptide cleavage, 20 min; active means well fitted falling curve with a large enough effect; inconclusive means small, poorly fitted or top-dose-only effect; inactive means no such curve, though single readings can be large or run the other way; further: the source files actives as falling curves though it sought activators and does not explain the sign; nearly all actives have a fitted effect of over 65% in size
Target sequence (P80244 whole entry, looked up): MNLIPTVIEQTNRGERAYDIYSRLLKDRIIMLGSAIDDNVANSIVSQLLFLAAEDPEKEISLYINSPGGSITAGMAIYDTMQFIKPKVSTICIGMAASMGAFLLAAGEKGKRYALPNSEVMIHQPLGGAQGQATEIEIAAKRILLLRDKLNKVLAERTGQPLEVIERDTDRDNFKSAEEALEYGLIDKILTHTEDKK
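FRET quenching reversal measured ClpP activation: 10 microg/mL B. subtilis ClpP at pH 8 with the FRET-FV decapeptide, read at 430 nm after 320 nm excitation. The 20-min minus 0-min signal was scaled between DMSO/no-enzyme wells and ADEP (5.8 microM final).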
D3 antag: antagonists of human D3 dopamine receptor; AID 652054; D3R cells, DiscoveRx beta-arrestin luminescence, antagonist mode; hits give low values; P35462; max response, negative = inhibition, %; 2.5% of 360,000 active; in the data active means max response below about -50%; inconclusive means no clear call, values can overlap the other calls
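Cells expressing the human receptor were seeded at 1500 cells/well, incubated overnight at 37 degrees C in 5% CO2, then exposed to library compounds with dopamine controls for 90 minutes at 37 degrees C before luminescent detection.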
GLP1R inv ag: inverse agonists of human GLP-1 receptor. P43220. Potency, µM (titrated, usually from 38.3 µM), hits mostly inhibitors. AID 624417. 1.6% of 410,000 active. HEK293 GLP-1R CRE-luciferase, luminescence, 24 h; GLP-1R form is constitutively active; further: nearly all actives have a fitted effect of over 55% in size
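Luminescence readout: a drop in cAMP-driven luciferase signal flags inverse agonism at a constitutively active GLP-1R stably expressed in HEK293. Compound exposure lasted 24 hr at 37 deg C, 5% CO2.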
HEK293 tox: cytotoxicity in counter-screen for GLP-1R inverse agonists; HEK293 cAMP-luciferase reporter cells, luminescence, 24 h; Potency, µM (top dose mostly 38.3 µM), usual class: inhibitors; 0.13% of 410,000 active;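 further: loss of luciferase light is scored as toxicity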
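Luminescence readout: signal drop marks cytotoxicity. Plated cells grew 12 h at 37 °C, 5% CO2, received 23 nL compound for 24 h, then got luciferase reagent, read after 12 min at RT.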
DRD3 agonist: agonists of human D3 dopamine receptor. D3R DiscoveRx beta-arrestin cells, luminescence, 90 min. max activation, %. 0.58% of 410,000 active; in the data active means max activation above about 30%
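Cells at 1500/well, incubated overnight, then treated with pinned compounds (dopamine as control) for 90 min at 37 degrees C. DiscoveRx reagent added for 30 - 60 minutes at room temperature; luminescence read.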
Hits are given with their value; i = inactive; ? = inconclusive; nt = not tested or not shown. An excerpt weighted towards active compounds, which were near 5.7% of everything screened. Unless noted, the call rests on the fitted dose curve; in most records, active means well fitted curve in the direction sought with a large enough effect; inconclusive means small, poorly fitted or top-dose-only effect, or another doubt; inactive means no such curve, though single readings can be large; an effect the other way counts as inactive or inconclusive.

SMILES	GLP1R ag	ClpP mod	D3 antag	GLP1R inv ag	HEK293 tox	DRD3 agonist
C[C@@H](N)[C@@H](O)c1ccc(O)c(O)c1	i	nt	nt	nt	nt	nt
COc1cccc(OC)c1C(=O)NC(=S)N1CCN(c2ccc(C(F)(F)F)cc2[N+](=O)[O-])CC1	i	i	i	?	?	i
O=C(Cc1ccccc1)N1CCN(C2CCCC2)CC1	i	i	-72	i	i	i
CC/C(=C\C=C\[C@@H]1C=C[C@@H]2CCC[C@H]2[C@@H]1C(=O)c1ccc[nH]1)[C@@H]1O[C@@H]([C@@H](C)C(=O)O)CC[C@@H]1C	i	i	i	2.51µM	?	i
CC(NC(=O)Nc1cccc([N+](=O)[O-])c1)(C(F)(F)F)C(F)(F)F	i	i	i	?	?	i
CN(C)c1ccc(CN2CCc3nc(N4CCN(c5ccccn5)CC4)ncc3C2)cc1	nt	i	nt	?	i	i
COC(=O)C1=C(c2ccccc2OCc2ccccc2)C[C@@H]2CC[C@H]1N2C(=O)NCc1ccccc1	i	i	i	?	i	i
O=C(O)Cn1cc(/C=C2\C(=O)NC(=O)N(Cc3ccco3)C2=O)c2ccccc21	i	i	-63.7	i	i	i
c1cnc2c(c1)ccc1cccnc12	i	i	-76	?	?	i
COc1cccc(-c2nn(-c3ccc(C)cc3)cc2C(=O)N(C)CC(=O)Nc2cccc(F)c2)c1	i	i	i	7.08µM	?	i
Cc1oc(-c2cccc(Cl)c2)nc1CN1CCC(C(=O)NCCCN2CCN(c3ccc(F)cc3)CC2)CC1	nt	i	nt	?	i	i
O=C(COc1ccccc1)N1CCN(C2CCCC2)CC1	i	i	?	i	i	i
Cc1ccccc1NC(=O)CCl	i	i	i	i	i	i
CN1CCN(Cc2nc3ccccc3n2C)CC1	i	i	i	i	i	i
COc1ccccc1CN1CCN(Cc2ccc(Cl)cc2)CC1	i	nt	-96	?	i	i
COc1ccc(Cl)cc1C(=O)C1CCCN(CCO)C1 (stereo unspecified)	i	nt	-50.0	?	i	i
Clc1ccccc1Cl	i	nt	nt	nt	nt	i
COc1ccc(-n2c(/C=C3\C(=O)Nc4ccccc43)nc3ccccc3c2=O)cc1	i	nt	i	i	i	i
CN1CCCN(C(=O)COc2cccc(C(F)(F)F)c2)CC1	i	i	-88.8	?	i	i
O=c1[nH]c(=O)n(Cc2ccc(F)cc2)c(O)c1/C=N/Nc1ccccc1	i	nt	i	4.47µM	i	i
Cc1ccc(-c2nnc(Nc3ccc(Br)cc3)c3ccccc23)cc1S(=O)(=O)NCc1nc2ccccc2[nH]1	nt	?	nt	?	i	i
COC(=O)C1=C(c2cc3ccccc3s2)C[C@@H]2CC[C@H]1N2C(=O)NCc1ccc(C(F)(F)F)cc1	i	i	?	3.98µM	i	i
Cc1ccc(OP(=O)(NCc2ccccc2)Oc2ccc(C)cc2)cc1	i	?	i	7.1µM	i	i
Cc1cc(NC(=O)c2cccn(Cc3ccccc3)c2=O)no1	nt	i	nt	i	i	i
CC(C)(C)c1ccc(CN2N=Nc3ccccc3S2(=O)=O)cc1	i	i	-93	?	?	i
Oc1ccc(Cl)cc1CN1CCN(Cc2ccccc2)CC1	i	i	-65.5	?	i	i
Nc1nc(F)nc2c1ncn2[C@@H]1O[C@H](CO)[C@@H](O)[C@H]1O	i	i	i	2µM	?	i
S=C(NCCc1ccccc1)N1Cc2cc(N3CCCCC3)ccc2-n2nncc2C1	i	31.6µM	i	?	i	i
CCc1ccc(NC(=O)CN2C(=O)C3(SCC(=O)N3c3ccc(F)c(F)c3)c3ccccc32)cc1 (stereo unspecified)	i	i	nt	?	i	i
CCN1CCN(Cc2ccc(NC(=O)c3cc(NC(=O)c4cc(-c5ccc(OC)cc5)n[nH]4)cc(OC)c3)cc2C(F)(F)F)CC1	i	i	i	?	?	i
